Experimental data from PubChem BioAssay AID1159580 (chemical genetic matrix, 2015).
Values joined by “and” are separate entries in the source; they are usually repeats but may differ in a detail not shown here. Equal entries are not always repeated. Among all 5,500 compounds or so, about 2,000 (36%) were called active. Not shown: some 18% with an inconclusive outcome. Rule as the data show it: active = normalized growth mostly below about 0.91 (no sharp cut-off); inconclusive = no clear call, values can overlap the other calls; inactive = mostly above about 0.92. Some of the results follow.

Experiment: chemical genetic growth profiling, strain panel (AID 1159580);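 also: tested at 20 µM; growth read once vehicle control cultures reached saturation at 30 °C; 1 = growth at the plate median or of vehicle wells; lower values mean less growth of the strain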
Conditions: S. cerevisiae deletion strains, growth OD

Measured: normalized growth

COC(=O)C[C@H]1C(C)(C)[C@@H](O)[C@@H]2CC3=C4CC(O)O[C@@H](c5ccoc5)[C@]4(C)CCC3[C@@]1(C)C2=O (some centres not stated)
inactive: locus YAL013W, strain DEP1, hits give low values 1.01 | locus YAL021C, strain ccr4, hits give low values 1.01 | locus YAL026C, strain drs2, hits give low values 1.06 | locus YAL030W, strain snc1, hits give low values 1.03 | locus YBL061C, strain skt5, hits give low values 1.03 | locus YBR009C, strain hhf1, hits give low values 1.02 | locus YBR021W, strain FUR4, hits give low values 1.07 | locus YBR023C, strain chs3, hits give low values 1 | locus YBR171W, strain sec66, hits give low values 1.05 | locus YBR229C, strain ROT2, hits give low values 1 | locus YBR231C, strain swc5, hits give low values 1.03 | locus YBR279W, strain paf1, hits give low values 1.03 | locus YCL011C, strain gbp2, hits give low values 1 | locus YCL016C, strain dcc1, hits give low values 0.99 | locus YCL029C, strain bik1, hits give low values 0.99 | locus YCL069W, strain vba3, hits give low values 1.01 | locus YCR088W, strain abp1, hits give low values 1.02 | locus YDL005C, strain med2, hits give low values 1.03 | locus YDL035C, strain GPR1, hits give low values 1.03 | locus YDL040C, strain nat1, hits give low values 1.02 | locus YDL074C, strain BRE1, hits give low values 1.01 | locus YDL101C, strain DUN1, hits give low values 1 | locus YDL134C, strain PPH21, hits give low values 0.978 | locus YDL185W, strain tfp1, hits give low values 0.962 | locus YDL192W, strain arf1, hits give low values 0.989 | locus YDR001C, strain nth1, hits give low values 1.02 | locus YDR069C, strain doa4, hits give low values 1.02 | locus YDR101C, strain arx1, hits give low values 0.999 | locus YDR137W, strain rgp1, hits give low values 1.01 | locus YDR159W, strain sac3, hits give low values 1.09 | locus YDR162C, strain NBP2, hits give low values 0.987 | locus YDR195W, strain ref2 1.01 | locus YDR297W, strain sur2, hits give low values 1.03 | locus YDR318W, strain mcm21, hits give low values 0.991 | locus YDR334W, strain swr1, hits give low values 1.03 | locus YDR335W, strain msn5, hits give low values 1.01 | locus YDR388W, hits give low values 0.984 | locus YDR392W, strain spt3, hits give low values 0.938 | locus YDR502C, strain sam2, hits give low values 0.981 | locus YEL003W, strain gim4, hits give low values 1.05 | locus YEL037C, strain rad23, hits give low values 1.03 | locus YEL061C, strain CIN8 (second series), hits give low values 1.02 | locus YEL061C, strain CIN8, hits give low values 1.01 | locus YER015W, strain faa2, hits give low values 1.01 | locus YER016W, strain bim1, hits give low values 1.02 | locus YER110C, hits give low values 0.98 | locus YER111C, strain swi4, hits give low values 1.03 | locus YER155C, strain BEM2 (second series), hits give low values 1.08 | locus YER155C, strain BEM2, hits give low values 0.998 | locus YER167W, strain BCK2, hits give low values 1.01 | locus YFR010W, strain ubp6, hits give low values 1.05 | locus YGL078C, strain dbp3, hits give low values 0.97 | locus YGL086W, strain mad1, hits give low values 1.02 | locus YGL167C, strain pmr1, hits give low values 1.02 | locus YGL173C, strain kem1, hits give low values 1.06 | locus YGL227W, strain vid30, hits give low values 1.03 | locus YGL240W, strain doc1, hits give low values 1.04 | locus YGL248W, strain PDE1, hits give low values 1.01 | locus YGL253W, strain hxk2, hits give low values 1.04 | locus YGR078C, strain PAC10, hits give low values 0.985 | locus YGR135W, strain pre9, hits give low values 0.95 | locus YGR229C, strain SMI1, hits give low values 1.04 | locus YGR252W, strain gcn5, hits give low values 0.981 | locus YHR013C, strain ard1, hits give low values 1.01 | locus YHR027C, strain rpn1, hits give low values 1.02 | locus YHR030C, strain SLT2, hits give low values 1.01 | locus YHR079C, strain IRE1 (second series), hits give low values 0.984 | locus YHR079C, strain IRE1, hits give low values 1.01 | locus YHR094C, strain hxt1, hits give low values 0.979 | locus YHR129C, strain ARP1, hits give low values 1 | locus YHR142W, strain chs7, hits give low values 0.994 | locus YHR200W, strain rpn10, hits give low values 0.996 | locus YIL066C, strain RNR3, hits give low values 1.02 | locus YIL073C, strain SPO22, hits give low values 0.916 | locus YIL125W, strain kgd1, hits give low values 0.987 | locus YIR030C, strain dcg1, hits give low values 0.976 | locus YJL092W, strain hpr5, hits give low values 1.03 | locus YJL095W, strain BCK1 (second series), hits give low values 1.02 | locus YJL095W, strain BCK1, hits give low values 0.977 and 1.02 | locus YJL115W, strain asf1, hits give low values 1.03 | locus YJL129C, strain trk1, hits give low values 1 | locus YJL134W, strain LCB3, hits give low values 1 | locus YJL154C, strain vps35, hits give low values 1.02 | locus YJL164C, strain tpk1, hits give low values 1.01 | locus YJL166W, strain qcr8, hits give low values 1.03 | locus YJL168C, strain set2, hits give low values 0.991 | locus YJL187C, strain SWE1 (second series), hits give low values 0.987
